Inconclusive results are not listed. Activity calls are given as the source filed them. The call rests on the fitted dose curve; in most records, active means well fitted curve in the direction sought with a large enough effect; inconclusive means small, poorly fitted or top-dose-only effect, or another doubt; inactive means no such curve, though single readings can be large or run the other way.
Target: Runt-related transcription factor 1 (Homo sapiens) + Core-binding factor subunit beta (Homo sapiens) (UniProt Q01196+Q13951)
Sequence (Q01196 whole entry, looked up): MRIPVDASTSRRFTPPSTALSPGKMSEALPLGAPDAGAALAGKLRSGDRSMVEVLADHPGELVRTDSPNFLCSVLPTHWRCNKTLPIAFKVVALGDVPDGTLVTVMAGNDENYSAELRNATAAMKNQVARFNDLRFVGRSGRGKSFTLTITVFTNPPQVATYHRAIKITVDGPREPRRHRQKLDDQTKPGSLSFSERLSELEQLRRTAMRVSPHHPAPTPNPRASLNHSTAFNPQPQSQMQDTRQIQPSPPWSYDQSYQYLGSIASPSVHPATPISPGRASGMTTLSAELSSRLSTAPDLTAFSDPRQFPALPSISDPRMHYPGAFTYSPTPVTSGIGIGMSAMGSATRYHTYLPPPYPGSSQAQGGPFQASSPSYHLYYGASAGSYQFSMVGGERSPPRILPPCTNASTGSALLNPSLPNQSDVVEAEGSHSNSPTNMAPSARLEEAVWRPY
Sequence (Q13951 whole entry, looked up): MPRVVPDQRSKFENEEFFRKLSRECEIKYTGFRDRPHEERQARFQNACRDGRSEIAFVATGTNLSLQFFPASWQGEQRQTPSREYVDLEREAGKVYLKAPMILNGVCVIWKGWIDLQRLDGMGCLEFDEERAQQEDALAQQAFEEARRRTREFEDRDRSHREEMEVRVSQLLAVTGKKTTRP
Test: qHTS Assay for Compounds Blocking the Interaction Between CBF-beta and RUNX1 for the Treatment of Acute Myeloid Leukemia: SAR for Probe
Settings: AlphaScreen CBFb-His/RUNX1-biotin binding, biochemical
From the text: NIH Chemical Genomics Center [NCGC] NIH Molecular Libraries Probe Production centers Network [MLPCN] MLPCN Grant: X01MH083259-01 Assay Submitter (PI): Paul Liu NCGC Assay Overview: Core Binding Factor (CBF) abnormalities are associated with 20-25% of all acute myeloid leukemias (AML), of which 5-10% are further sub classified as acute myelomonocytic leukemia with eosinophilia, also known as M4Eo in the FAB classification scheme. This subtype of leukemia is usually associated with chromosome 16 inversion (p13:q22). Chromosome 16 inversion results in formation of the fusion oncogene CBFB-MYH11, which encodes the fusion protein CBF-beta-SMMHC. […] It has been hypothesized that the interference of CBF-beta and RUNX1 binding could have therapeutic implications for patients with CBF mediated leukemias. […]
NCGC Assay Protocol Summary: Step, Parameter, Description (1) Reagent, 3 uL CBFb-His/RUNX1-biotin mix incubated together for 20 minutes at room temperature (30 nM each) (2) Compound or control, 23 nL compound stock solution (3) Incubation, 15 minutes at Room temperature (4) Reagent, 1 uL 50 ng each of beads (Nickel beads and streptavidin beads) (5) Incubation, 90 minutes at Room temperature (6) Detection, […], Envision reader in AlphaScreenTM mode Keywords: MLSMR, MLPCN, NIH Roadmap, qHTS, NCGC, Core binding factor, CBF, CBF-beta, Acute myeloid leukemia

CCN(CC)CCN1C(=O)CN=C(c2ccccn2)c2cc(Cl)ccc21
Potency: 21.7 µM (active)

CN1C(=O)CN=C(c2ccc[nH]2)c2cc(Cl)ccc21 (tested in a mixture with another compound)
Potency: 109 µM (active)
